PubChem BioAssay (EPA / NIEHS)
Values joined by “and” are separate entries in the source; they are usually repeats but may differ in a detail not shown here. Identical values can stand only once. Records with an inconclusive call do not appear. Where a structure was tested more than once in an assay, its records may differ in their call. Active and inactive are the calls of the source. How the source made its calls, unless noted: active means hit-call score of the fitted dose curve at least 0.9, where 1 is the maximum; inactive means score below 0.9.

Columns and labels:
[1] = ATG_TCF_b_cat_CIS: Attagene CIS-FACTORIAL HepG2 Assay for human T-Cell-Factor with beta-catenin (TCF/b-cat) (AID 2282965); settings: HepG2 TCF/beta-catenin cis-reporter transcription, actives raise or lower the signal
Method in brief: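 Using capillary electrophoresis as the read-out, labelled reporter cDNA fragments from transiently transfected HepG2 were sized and quantified. Exposure lasted 24 hours; activity in either direction was referenced to DMSO.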

[2] = ATG_TAL_CIS: Attagene CIS-FACTORIAL HepG2 Assay for human TAL Basal Promoter (AID 2282966); settings: HepG2 Attagene cis-factorial TAL promoter reporter; actives raise or lower the signal;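 further: background control endpoint measuring basal TAL promoter reporter mRNA not a specific factor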
Method in brief: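 Basal-promoter background-control endpoint from a multiplexed HepG2 reporter panel. Cells were exposed 24 h, then reporter mRNA was read by RT-PCR/CE fluorescence and fitted in both directions relative to DMSO.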

[3] = ATG_TGFb_CIS: Attagene CIS-FACTORIAL HepG2 Assay for human Transforming Growth Factor (TGF) (AID 2282967); settings: HepG2 Attagene CIS TGFb reporter, mRNA transcription; actives raise or lower the signal
Method in brief: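 Cells were dosed for 24 hours, after which total RNA was reverse-transcribed and reporter sequences amplified, labeled and sized by capillary electrophoresis. Activity was fitted in both directions against DMSO.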

[4] = ATG_VDRE_CIS: Attagene CIS-FACTORIAL HepG2 Assay for human Vitamin D Receptor Element (VDRE) (AID 2282968); settings: HepG2 VDRE cis-reporter transcription, actives raise or lower the signal
Method in brief: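 Steps: transfect HepG2 with multiple reporter transcription units; dose chemicals 24 h; isolate RNA; RT-PCR; label with 6-FAM primer extension; HpaI digest; capillary electrophoresis. Curves fitted both directions against DMSO.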

[5] = target: Estrogen receptor (Homo sapiens) (UniProt P03372); assay: ATG_ERa_TRANS: Attagene TRANS-FACTORIAL HepG2 Assay for human Estrogen Receptor alpha (ERa) (AID 2282970; active means hit-call score of the fitted dose curve at least 0.9, where 1 is the maximum); settings: HepG2 Attagene TRANS ERa GAL4 reporter, mRNA
Sequence of Estrogen receptor (Homo sapiens) (P03372 whole entry, looked up, the tested form may be a part): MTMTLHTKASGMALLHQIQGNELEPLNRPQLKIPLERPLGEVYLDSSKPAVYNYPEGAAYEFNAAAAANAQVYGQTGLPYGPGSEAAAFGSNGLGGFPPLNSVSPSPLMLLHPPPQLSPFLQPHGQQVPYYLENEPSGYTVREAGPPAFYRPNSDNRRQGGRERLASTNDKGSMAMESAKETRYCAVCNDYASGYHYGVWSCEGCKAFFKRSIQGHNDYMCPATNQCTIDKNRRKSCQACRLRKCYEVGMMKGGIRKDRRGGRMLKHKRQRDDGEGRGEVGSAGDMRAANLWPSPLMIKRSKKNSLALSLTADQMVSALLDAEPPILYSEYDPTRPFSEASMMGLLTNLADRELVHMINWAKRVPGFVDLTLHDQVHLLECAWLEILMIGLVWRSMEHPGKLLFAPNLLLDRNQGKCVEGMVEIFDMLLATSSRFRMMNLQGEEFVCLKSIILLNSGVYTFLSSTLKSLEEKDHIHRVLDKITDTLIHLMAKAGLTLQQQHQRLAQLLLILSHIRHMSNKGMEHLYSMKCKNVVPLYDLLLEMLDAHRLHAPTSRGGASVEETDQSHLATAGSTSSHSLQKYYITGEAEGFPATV
Method in brief: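 Gal4-fusion ERa transactivation, measured as reporter transcript level in transiently transfected HepG2 cells. Exposure 24 h; RT-PCR plus capillary electrophoresis with fluorescence detection.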

[6] = target: Steroid hormone receptor ERR1 (Homo sapiens) (UniProt P11474); assay: ATG_ERRa_TRANS: Attagene TRANS-FACTORIAL HepG2 Assay for human Estrogen-Related Receptor alpha (ERRa) (AID 2282971; active means hit-call score of the fitted dose curve at least 0.9, where 1 is the maximum); settings: HepG2 Attagene TRANS reporter, ERRa transactivation
Sequence of Steroid hormone receptor ERR1 (Homo sapiens) (P11474 whole entry, looked up, the tested form may be a part): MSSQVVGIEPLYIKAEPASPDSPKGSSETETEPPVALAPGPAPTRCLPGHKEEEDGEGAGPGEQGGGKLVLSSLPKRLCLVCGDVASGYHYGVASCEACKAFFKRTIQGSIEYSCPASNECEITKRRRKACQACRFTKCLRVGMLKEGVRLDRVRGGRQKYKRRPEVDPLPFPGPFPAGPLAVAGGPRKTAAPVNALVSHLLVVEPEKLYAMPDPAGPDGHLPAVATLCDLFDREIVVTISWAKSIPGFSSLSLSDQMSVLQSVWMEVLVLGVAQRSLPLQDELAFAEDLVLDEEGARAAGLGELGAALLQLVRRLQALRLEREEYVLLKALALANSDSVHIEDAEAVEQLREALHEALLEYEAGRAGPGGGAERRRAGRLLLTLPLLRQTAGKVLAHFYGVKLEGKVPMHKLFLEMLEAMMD
Method in brief: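 HepG2 cells transiently transfected with GAL4-UAS reporter units and chimeric NR-Gal4 constructs; after 24 hour compound incubation, reporter mRNA quantified by RT-PCR, fluorescent labelling and capillary electrophoresis, gain of signal versus DMSO.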

[7] = target: X-box-binding protein 1 (Homo sapiens) (UniProt P17861); assay: ATG_Xbp1_CIS: Attagene CIS-FACTORIAL HepG2 Assay for human X-box Binding Protein 1 (XBP1) (AID 2282972); settings: HepG2 XBP1 cis-element reporter, Attagene multiplex; actives raise or lower the signal
Sequence of X-box-binding protein 1 (Homo sapiens) (P17861 whole entry, looked up): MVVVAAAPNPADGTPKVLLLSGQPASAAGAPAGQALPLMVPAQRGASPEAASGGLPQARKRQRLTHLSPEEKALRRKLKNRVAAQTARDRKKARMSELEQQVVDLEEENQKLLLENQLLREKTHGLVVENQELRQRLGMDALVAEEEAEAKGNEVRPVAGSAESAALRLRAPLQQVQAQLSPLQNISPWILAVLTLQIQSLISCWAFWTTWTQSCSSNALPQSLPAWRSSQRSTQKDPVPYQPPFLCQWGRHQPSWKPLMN
Method in brief: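 Reporter transcripts were quantified by RT-PCR with fluorescent primer extension and capillary electrophoresis after 24 h chemical exposure. Cells: transiently transfected HepG2 carrying cis-regulated reporter constructs; data fitted bidirectionally relative to DMSO.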

[8] = ATG_M_19_TRANS: Attagene TRANS-FACTORIAL HepG2 Assay for M19 Transcription Factor (Internal Marker) (AID 2282974; active means hit-call score of the fitted dose curve at least 0.9, where 1 is the maximum); settings: HepG2 Attagene TRANS-FACTORIAL M19 internal marker reporter
Method in brief: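 Cells: human HepG2, transiently transfected with multiplexed reporter transcription units. Exposure: 24 h. Detection: RT-PCR of reporter mRNA with capillary electrophoresis. Analysis: gain-of-signal vs DMSO.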

[9] = ATG_GAL4_TRANS: Attagene TRANS-FACTORIAL HepG2 Assay for GAL4 (Internal Marker) (AID 2282976; active means hit-call score of the fitted dose curve at least 0.9, where 1 is the maximum); settings: HepG2 Attagene TRANS GAL4 internal marker reporter
Method in brief: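 Background-control readout: GAL4-UAS reporter transcript in transiently transfected HepG2 cells after 24 h compound exposure. Measured by RT-PCR, 6-FAM primer extension, HpaI digest and capillary electrophoresis; gain-of-signal fit versus DMSO.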

[10] = target: Nuclear receptor subfamily 1 group I member 3 (Homo sapiens) (UniProt Q14994); assay: ATG_CAR_TRANS: Attagene TRANS-FACTORIAL HepG2 Assay for human Constitutive Androstane Receptor (CAR) (AID 2282969; active means hit-call score of the fitted dose curve at least 0.9, where 1 is the maximum;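 further: activators raise reporter mRNA above DMSO so AC50 marks induction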); settings: HepG2 Attagene TRANS-FACTORIAL CAR reporter
Sequence of Nuclear receptor subfamily 1 group I member 3 (Homo sapiens) (Q14994 whole entry, looked up, the tested form may be a part): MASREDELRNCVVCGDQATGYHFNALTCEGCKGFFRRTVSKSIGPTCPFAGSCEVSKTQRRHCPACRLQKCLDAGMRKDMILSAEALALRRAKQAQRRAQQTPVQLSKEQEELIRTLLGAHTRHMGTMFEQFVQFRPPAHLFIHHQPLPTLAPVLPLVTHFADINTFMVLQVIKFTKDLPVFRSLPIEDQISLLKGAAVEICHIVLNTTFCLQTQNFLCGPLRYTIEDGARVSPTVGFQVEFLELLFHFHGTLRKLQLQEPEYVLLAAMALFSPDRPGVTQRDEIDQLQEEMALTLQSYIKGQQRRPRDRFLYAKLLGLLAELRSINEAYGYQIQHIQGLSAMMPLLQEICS
Method in brief: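 Steps: transient transfection of HepG2 with multiple GAL4-UAS reporter units; 24 h compound incubation; RNA isolation, RT-PCR, 6-FAM primer extension, HpaI digest; capillary electrophoresis. Gain-of-signal relative to DMSO negative control.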

Row | Compound | outcome [1] | outcome [2] | outcome [3] | AC50 [4] | outcome [5] | outcome [6] | AC50 [7] | outcome [8] | outcome [7] | outcome [9] | outcome [4] | AC50 [5] | outcome [10] | AC50 [2] | AC50 [1] | AC50 [3]
1 | NC(=O)N1C(=O)C(C(=O)c2cc(Cl)cs2)c2cc(F)c(Cl)cc21 (configuration not stated) | inactive | inactive | inactive | 9.88 µM (active) | inactive | inactive | 14.1 µM (active) | inactive | – | – | – | – | – | – | – | –
2 | Cc1oc(-c2ccccc2)nc1CCOc1ccc(C[C@H](Nc2ccccc2C(=O)c2ccccc2)C(=O)O)cc1 | inactive | inactive | inactive | 16.6 µM (active) | inactive | – | – | – | inactive | inactive | – | – | – | – | – | –
3 | c1ccc2c(c1)Cc1ccccc1-2 | inactive | inactive | inactive | – | – | – | – | – | inactive | inactive | inactive | 35.4 µM (active) | – | – | – | –
4 | O=C(/C=C/c1ccc(O)cc1)CC(=O)/C=C/c1ccc(O)cc1 | inactive | inactive | inactive | 5.76 µM (active) | inactive | inactive | – | – | inactive | – | – | – | inactive | – | – | –
5 | CCc1ccc(CCOc2ccc(CC3SC(=O)NC3=O)cc2)nc1 (configuration not stated) | inactive | inactive | inactive | – | inactive | – | – | inactive | inactive | inactive | inactive | – | inactive | – | – | –
6 | Cc1ccc(S(=O)(=O)O)c(C)c1 | inactive | inactive | inactive | – | inactive | inactive | – | inactive | inactive | inactive | inactive | – | inactive | – | – | –
7 | CCCCCCCC(=O)O | inactive | inactive | inactive | – | inactive | – | – | inactive | inactive | inactive | inactive | – | inactive | – | – | –
8 | C=C(C)C(=O)OCCC(F)(F)C(F)(F)C(F)(F)C(F)(F)C(F)(F)C(F)(F)F | inactive | inactive | inactive | – | – | – | – | inactive | inactive | inactive | inactive | 38.4 µM (active) and 49.2 µM (active) | inactive | – | – | –
9 | CC(C)(C)CC(C)(C)c1ccc(O)c(-n2nc3ccccc3n2)c1 | inactive | inactive | inactive | 6.7 µM (active) | – | – | – | – | inactive | – | – | 26.8 µM (active) | – | – | – | –
10 | N#C[C@@H]1CC(F)(F)CN1C(=O)CNC1CC2CCC(C1)N2c1ncccn1 (some centres not stated) | inactive | inactive | inactive | – | inactive | inactive | – | inactive | inactive | inactive | – | – | – | – | – | –
11 | CCCOC(=O)c1ccc(O)cc1 | inactive | inactive | inactive | 139 µM (active) | – | inactive | 73.5 µM (active) | inactive | inactive | inactive | inactive | 6.31 µM (active) and 20.8 µM (active) | inactive | – | – | –
12 | CCCCC[C@H](O)CC(=O)CCc1ccc(O)c(OC)c1 | inactive | inactive | inactive | 27.7 µM (active) | inactive | inactive | – | – | inactive | inactive | – | – | inactive | – | – | –
13 | O=C(O)Cc1cc(I)c(Oc2cc(I)c(O)c(I)c2)c(I)c1 | inactive | inactive | inactive | 18.1 µM (active) and 23 µM (active) | inactive | – | 34.1 µM (active) | inactive | inactive | inactive | – | – | – | 67 µM (active) | – | –
14 | CC[C@H](C)[C@@H](C(=O)O)n1sc2ccccc2c1=O | inactive | inactive | inactive | – | inactive | – | – | inactive | inactive | – | inactive | – | inactive | – | – | –
15 | CCCCCCCCCCCCCCCS(=O)(=O)Oc1ccccc1 | inactive | inactive | inactive | – | inactive | – | – | – | inactive | – | inactive | – | inactive | – | – | –
16 | CCc1nn(C2CCCCC2)c2cc(C3(C#N)CCC(C(=O)O)CC3)ccc12 (configuration not stated) | – | inactive | inactive | 48.7 µM (active) | inactive | – | – | – | inactive | – | – | – | – | – | 52.3 µM (active) | –

Row | Compound | outcome [1] | outcome [2] | outcome [3] | AC50 [4] | outcome [5] | outcome [6] | AC50 [7] | outcome [8] | outcome [7] | outcome [9] | outcome [4] | AC50 [5] | outcome [10] | AC50 [2] | AC50 [1] | AC50 [3]
17 | CC(C)(C)c1cccc(C(C)(C)C)c1O | – | inactive | inactive | – | – | – | 144 µM (active) | – | – | inactive | – | 61.4 µM (active) | inactive | – | 173 µM (active) | –
18 | CCCCOCCO | inactive | inactive | inactive | – | inactive | inactive | – | inactive | inactive | – | inactive | – | inactive | – | – | –
19 | CC(=O)CC(C)(C)O | inactive | inactive | inactive | – | – | inactive | – | inactive | inactive | inactive | inactive | 26.5 µM (active) | – | – | – | –
20 | C[C@@H]1C[C@H]2[C@@H]3CCC4=CC(=O)C=C[C@]4(C)[C@@]3(F)[C@@H](O)C[C@]2(C)[C@@]1(O)C(=O)COP(=O)(O)O | inactive | inactive | inactive | – | inactive | – | – | inactive | inactive | inactive | inactive | – | – | – | – | 473 nM (active)
21 | CCCCCCC(=O)O | inactive | inactive | inactive | – | inactive | inactive | – | inactive | inactive | inactive | inactive | – | inactive | – | – | –
22 | CC(C)(C)c1cc(C(C)(C)C)c(O)c(C(C)(C)C)c1 | inactive | inactive | inactive | – | inactive | – | 20.3 µM (active) | inactive | inactive | inactive | – | – | inactive | – | 87.1 µM (active) | –
23 | COc1cc(CCC(=O)CC(=O)CCc2ccc(O)c(OC)c2)ccc1O | inactive | inactive | inactive | 13.7 µM (active) | inactive | – | – | inactive | inactive | – | – | – | inactive | – | – | –
24 | Cc1cc(C)c(O)c(C)c1 | inactive | inactive | inactive | – | – | – | – | inactive | inactive | – | – | 100 µM (active) | inactive | – | – | –
25 | NCC(F)(F)C(F)(F)C(F)(F)C(F)(F)C(F)(F)C(F)(F)C(F)(F)F | inactive | inactive | inactive | – | inactive | inactive | – | – | inactive | inactive | inactive | – | inactive | – | – | –
26 | Nc1cccc2c(N)cccc12 | inactive | inactive | inactive | – | inactive | – | – | inactive | inactive | – | inactive | – | inactive | – | – | –
27 | CC(O)CO (configuration not stated) | inactive | inactive | inactive | – | inactive | – | – | – | inactive | inactive | inactive | – | – | – | – | –
28 | c1ccc2cc3c(ccc4ccccc43)cc2c1 | inactive | inactive | inactive | 7.85 µM (active) | – | – | – | inactive | inactive | inactive | inactive | 2.44 µM (active) [middle of 4 runs] | inactive | – | – | –
29 | CCCCCCCCCCCCc1ccccc1S(=O)(=O)O | inactive | inactive | inactive | – | inactive | – | – | inactive | inactive | – | inactive | – | inactive | – | – | –
30 | CCC(=C(c1ccc(O)cc1)c1ccc(OCCN(C)C)cc1)c1ccccc1 | inactive | inactive | inactive | 3.53 µM (active) and 7.1 µM (active) and 2.37 µM (active) | – | inactive | 11.2 µM (active) and 2.37 µM (active) | inactive | inactive | inactive | inactive | – | inactive | 10.4 µM (active) | 3.39 µM (active) | –
31 | CC1=C(/C=C/C(C)=C/C=C/C(C)=C/C(=O)O)C(C)(C)CCC1 | – | inactive | inactive | 6.62 µM (active) and 11.9 µM (active) | – | – | 44.3 µM (active) and 8.86 µM (active) | inactive | – | – | – | – | – | – | 23.7 µM (active) and 102 µM (active) | –
32 | CN1CCN(c2ccccc2/C=C2\SCCN(c3ccc(Cl)c(Cl)c3)C2=O)CC1 | inactive | inactive | inactive | – | inactive | inactive | – | – | inactive | inactive | inactive | – | inactive | – | – | –
